High-throughput results as filed in PubChem BioAssay.
Most compounds without a hit are left out; they make up all but 4.4% or so of the library.
TRHR PAM = qHTS for Small Molecule Agonists and Allosteric Enhancers of Human TRH Receptor: Primary Screen for Enhancers; enhancement, % at 2 µM; TRHR cells, fluo-8 calcium fluorescence, EC20 TRH enhancement; hit rate 0.66% among 360,000; AID 493056, 2011; Thyrotropin-releasing hormone receptor (Homo sapiens), P34981; in the data active means enhancement above about 30%
Target sequence (P34981 whole entry, looked up): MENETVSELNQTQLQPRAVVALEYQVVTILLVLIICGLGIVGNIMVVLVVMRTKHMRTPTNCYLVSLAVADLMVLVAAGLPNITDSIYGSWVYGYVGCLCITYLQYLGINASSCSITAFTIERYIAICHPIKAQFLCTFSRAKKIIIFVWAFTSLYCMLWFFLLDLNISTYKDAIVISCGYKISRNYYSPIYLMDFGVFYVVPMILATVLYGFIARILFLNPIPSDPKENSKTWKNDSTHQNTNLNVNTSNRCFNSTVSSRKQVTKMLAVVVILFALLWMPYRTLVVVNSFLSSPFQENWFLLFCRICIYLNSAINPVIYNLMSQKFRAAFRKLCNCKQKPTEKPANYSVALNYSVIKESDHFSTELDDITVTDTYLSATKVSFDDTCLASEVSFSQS
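Enhancer read-out: after compound pinning and an initial kinetic agonist-mode read, an EC20 of TRH (10 nM final) was injected and fluo-8 calcium signal (Ex 480/Em 530) followed at 1 s/cycle for 100 cycles in TRHR-expressing cells.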
D1 antagonist = Antagonist of Human D 1 Dopamine Receptor: qHTS; activity change, negative = inhibition, % at 10 µM; D(1A) dopamine receptor (Homo sapiens), P21728; hit rate 3.2% among 360,000; HEK293 TREx D1 cells, calcium flux, dopamine EC80; hits give low values; in the data active means activity change below about -30%
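Tetracycline-induced HEK293 T-REx cells with force-coupled D1 receptor were loaded with a no-wash calcium dye. Compound was added after a 10 s baseline and read kinetically for 180 s; EC80 dopamine was then added and calcium flux followed another 180 s.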
D1 agonist = Allosteric Agonists of the Human D1 Dopamine Receptor: qHTS. HEK293 T-REx D1 cells, calcium flux, agonist mode. hit rate 1% among 360,000. D(1A) dopamine receptor (Homo sapiens), P21728. activation, % at 2 µM
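Tetracycline-induced HEK293 TREx D1 cells, force-coupled to calcium signalling, were dye-loaded with a no-wash calcium kit. Compound was pin-added after a 10 s baseline. Fluorescence was read kinetically at 1 cycle/s for 180 s, with calcium rises flagged as agonism.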
D1 PAM = Potentiators of Human D1 Dopamine Receptor: qHTS; potentiation, % at 10 µM; D(1A) dopamine receptor (Homo sapiens), P21728; HEK293 TREx D1 cells, calcium flux, dopamine EC20 potentiation; hit rate 0.036% among 360,000; AID 504651, 2011; in the data active means potentiation above about 30%
USP1-UAF1 inh = Inhibitors of USP1/UAF1: Primary Screen | recombinant USP1/UAF1, Ub-Rhodamine cleavage fluorescence | Potency, µM (doses to about 57.1 µM), hits mostly inhibitors | hit rate 0.23% among 390,000; active means well fitted inhibition curve with a large enough effect; inconclusive means small, poorly fitted or top-dose-only effect; inactive means no such curve, though single readings can be large or run the other way; further: nearly all actives have a fitted effect of over 60% in size
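In this screen, compounds sit with the deubiquitinase complex (1nM) for 15 min at room temperature before Ub-Rho is added at 150nM final. Fluorescence rise is then followed for 6 reads every 60 seconds.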
TRHR agonist = qHTS for Small Molecule Agonists and Allosteric Enhancers of Human TRH Receptor: Primary Screen for Agonists; activation, % at 2 µM; Thyrotropin-releasing hormone receptor (Homo sapiens), P34981; TRHR cells, calcium flux fluo-8, FDSS agonist mode; hit rate 0.18% among 360,000
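In this calcium-flux screen, cells bearing human TRHR are dye-loaded with fluo-8, baselined for 10 cycles, then exposed to library compounds; positive kinetic calcium responses during the agonist phase mark hits, with TRH as control.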
Large screens that a line does not name were inactive; ! = not confirmed by another sample. Unless noted, no stated cut-off is given here; in the data, active means activation above about 30%; inactive means the rest.

COc1ccc(/C(C)=N/NC2=NCCN2)cc1Cl	D1 antagonist -93
COc1ccc2c(c1)c1c(c(=O)n(-c3cccc(C)c3)c(=O)n1CC(=O)NCC1CCCO1)n2C (configuration not stated)	none
COC(=O)CSc1ccsc1C(=O)O	none
CCOc1ccccc1NC(=O)c1cc2ccc3cccnc3c2[nH]1	TRHR PAM 32
Cc1cccc2sc(N(CCCN(C)C)C(=O)c3sc4ccccc4c3Cl)nc12	none
O=C1CCCc2ccccc2N1Cc1ccc(Cl)cc1	none
Cc1ccc(S(=O)(=O)NCCc2sc3nc(-c4ccccc4)nn3c2C)cc1C	none (no result: D1 antagonist)
COc1ccc(NC(=O)C2C(=O)N(CCO)C3(C)CC2c2ccccc2O3)cc1 (configuration not stated)	none
O=C(COC(=O)C1CCC(N2C(=O)C3C4CCC(C4)C3C2=O)CC1)c1ccc(F)cc1 (configuration not stated)	D1 antagonist -34.6
COc1ccccc1CNC(=O)CN(c1cccc([N+](=O)[O-])c1)S(C)(=O)=O	D1 antagonist -34.8
COc1cccc(-c2c(C(=O)N/N=C(\C)c3ccncc3)nnn2-c2nonc2N)c1	none
COC(=O)C1CCN(CC(=O)N(C)c2c(N)n(Cc3ccccc3)c(=O)[nH]c2=O)CC1	D1 antagonist -36.5
CCc1ccc(NC(=O)CSc2ccc3nnc(CCNS(=O)(=O)c4ccc(OC)cc4)n3n2)cc1	none
CCOc1ccccc1CN1CCCC(CNS(=O)(=O)c2ccc(OC)cc2)C1 (configuration not stated)	none
CCOC(=O)c1cnn(-c2ccccc2)c1-n1cccc1C(=O)C(=O)Nc1ccc(F)cc1	D1 antagonist -85
CCc1nnc(SCC(=O)N(CC)c2ccccc2)c2cc3oc(C)cc3n12	USP1-UAF1 inh inconclusive
COc1ccc(C(=O)NCC(c2cccs2)S(=O)(=O)c2ccc(F)c(C)c2)cc1 (configuration not stated)	none
CCCC(=O)c1c[nH]c(C(=O)N2CCOCC2)c1	TRHR PAM 36.4 (no result: D1 PAM)
COc1ccc(-c2nc(Cn3c(SCc4ccc(C)cc4)nc4cccnc43)c(C)o2)cc1OC	none
Cc1cccn2c(=O)c(/C=C(\C#N)c3nc4ccccc4n3C)c(Oc3ccc(Cl)cc3)nc12	USP1-UAF1 inh inconclusive
COc1cc(O)c(C(CCN2CCN(c3ccccc3)CC2)c2ccc3c(c2)OCO3)c(OC)c1 (configuration not stated)	D1 antagonist -76, USP1-UAF1 inh inconclusive
CCc1cccc(C)c1NC(=O)c1cccnc1	D1 antagonist -32
CN1/C(=C\C=C(/C#N)C(=O)Nc2ccccc2F)C(C)(C)c2ccccc21	D1 agonist 277, TRHR agonist 114
CCCc1nccn1S(=O)(=O)c1cc(Br)ccc1OC	none
COc1ncnc(OC)c1S(=O)(=O)Nc1ccc(C(F)(F)F)cc1	D1 antagonist -31
COc1ccc(OC)c(Nc2c3c(nc4ccccc24)CCC3)c1	none
CCCCc1ccc(C2C(C#N)=C(N)SC(N)=C2C#N)s1	D1 antagonist -67, D1 agonist 63 (no result: USP1-UAF1 inh)
CCc1ccc(CN(Cc2ccco2)C(=O)c2cc(-c3ccc(Cl)cc3)on2)cc1	none
CC(C)=CCC/C(C)=C/CC/C(C)=N/O	D1 antagonist -32
CCOc1ccc(-n2nc(CO)c(C(=O)NCc3cccs3)n2)cc1	none
COc1cc(OC)c(NC(=O)C(Cc2ccccc2)NS(=O)(=O)c2cccc3nsnc23)cc1Cl (configuration not stated)	none
CN(C)CCCN(C(=O)c1ccc(C(=O)c2ccccc2)cc1)c1nc2cc3c(cc2s1)OCO3	D1 agonist 62
CCOC(=O)c1c(C)[nH]c(CCC(=O)Nc2ccc(Cl)cc2C)c1C	none
Cc1cccc(-n2ncc(C(=O)N3CCOCC3)c2C2CCN(C(=O)OC(C)(C)C)CC2)c1	D1 antagonist -77
Cc1cccc2sc(N3CCN(C(=O)CS(=O)(=O)c4ccc(F)cc4)CC3)nc12	none (no result: D1 antagonist)
CCn1c(C)cc(/C=C2/SC(=O)N(CC(=O)N3CCCC3)C2=O)c1C	none
CCOc1ccc(N2CC(O)(c3ccc(F)cc3)[N+]3=C2CCCC3)cc1 (configuration not stated)	D1 antagonist -44.2
OCCN1CCN(c2nc(-c3ccccc3)c3cc(Br)ccc3n2)CC1	D1 agonist 45, D1 PAM 44
Cc1ccc(F)cc1NC(=O)CCOc1ccccc1	D1 antagonist -31
Cn1c(=O)cc(SCC(=O)N2CCN(c3ccccc3F)CC2)c2cc(Cl)ccc21	none
COc1ccc(N/C=C(/C(C)=O)c2ccccc2)cc1	none
Nc1nc(N2CCN(C/C=C/c3ccccc3)CC2)nc2ccccc12	D1 antagonist -50.4, D1 agonist 39.9
N#CCCN1CCN(S(=O)(=O)c2ccc(C3CCCCC3)cc2)CC1	none
CCOC(=O)c1ccc(NC(=O)Nc2ccon2)cc1	none
COc1cccc(N/C(N)=N/c2nc(C(F)(F)F)cc(=O)[nH]2)c1	TRHR PAM 31.0
COc1cc(OC)c(NC(=O)c2nnn(Cc3ccc(C)cc3)c2N)cc1Cl	none
CCOC(=O)CN(C(=O)CSc1nnc(C)n1-c1ccccc1)c1ccccc1	D1 antagonist -52.1
Cc1cc(C)cc(C(=O)n2nc(C)c(S(=O)(=O)N3CCCCCC3)c2C)c1	none
O=C(CSc1nc(-c2ccc(F)cc2)cc(C(F)(F)F)n1)NCCc1ccccc1	D1 agonist 44
CC(C)Sc1nc2c(c(=O)n1C)SC(C)C2 (configuration not stated)	D1 antagonist -32.2
COc1ccc(N(CC(=O)Nc2ccc(C)c(C)c2)S(=O)(=O)c2c(C)noc2C)cc1	D1 antagonist -42
Cc1cc(C(=O)OCC(=O)N(C)c2ccccc2)ccc1[N+](=O)[O-]	TRHR PAM 35.0
CCOC(=O)c1sc(NC(=O)Nc2ccc(Cl)cc2)nc1C	D1 antagonist -44
COc1ccc(N2C(=O)C3CCCN3C2=O)cc1 (configuration not stated)	D1 antagonist -34.2
Cc1cccc(C(=O)N2CCc3cc(CNS(=O)(=O)c4ccc(Cl)s4)ccc32)c1	none
